# About 83,000 compounds went through this panel and 20% of them were active in at least one assay; those are over-represented in the sample as a whole.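 Growth was measured after 48 h exposure to one concentration of compound in 96-well plates. Values under 10 count as active.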 Values without a mark were called inactive. Calls of active or inactive are those of the source.
# System: SK-OV-3 ovarian
# Assay: NCI-60 one-dose screen, 48 h (100 = growth as untreated, 0 = no growth, -100 = all killed)
# Conditions: 10 µM unless noted
# Procedure: Growth inhibition of the SK-OV-3 human tumor cell line is measured as a screen for anti-cancer activity. Cells are grown in 96 well plates and exposed to the test compound for 48 hours. Compounds are tested at a single concentration, which is 10^-5 M for most compounds. The reported endpoint is percent growth (GI% or GIPRCNT), where numbers from 0 - 100% represent growth inhibition, and numbers from -100% - 0 represent cell death. For example, a value of 40 represents 60% growth inhibition. A value of 0 means no net growth occurred over the course of the experiment. A value of -40 indicates 40% of cells at the beginning of the experiment died by the end of the experiment. A value of -100 means all cells are dead at the end of the experiment.
# NCI-60 Human Tumor Cell Lines Screen was performed using the standard one-dose NCI protocol, which is described in more detail at https://dtp.cancer.gov/discovery_development/nci-60/default.htm.
# Compounds with GIPRCNT values below 10 were considered active. Activity score was based on GIPRCNT using the following formula: […]
# Score is 0 for GIPRCNT values of 100 or above, 50 for GIPRCNT values of 0, and 100 for GIPRCNT values of -100.
row,Compound,growth
1,COc1ccc(CCN2CC=Cn3c2nc2ccccc2c3=O)cc1,59.8%
2,COc1c(C2CC(=O)Nc3c2cnn3Cc2ccco2)cc2c(c1OC)OCO2 (stereo not given),-9.03% (active)
3,COc1ccc(C(=O)COc2ccc(/C=C3\Oc4ccc(Cl)cc4C3=O)cc2)cc1,98.7%
4,O=C1C[C@H](N2C(=O)c3ccccc3S2(=O)=O)C2CO[C@@H]1O2,98.5%
5,C/C(=C(/c1ccc(O)cc1)c1ccc(Cl)cc1)c1ccccc1,-85.6% (active)
6,CN1CCN(c2ccc3nc(-c4ccc5nc(-c6ccc(OCCC(C)(C)C)cc6)[nH]c5c4)[nH]c3c2)CC1,88.8%
7,COc1cc(NCCCCN=C(N)NC(N)=NC(C)C)c2ncccc2c1,100%
8,CC(C)C1=C[C@@]23CC[C@@H]4[C@](C)(CCC[C@@]4(C)C(=O)OCC#CCN4CCCC4)[C@H]2C[C@@H]1[C@H]1C(=O)OC(=O)[C@H]13,90.5%
9,COc1cc2cc(COc3nccc(-c4ccc(Cl)cc4)n3)c(=O)[nH]c2cc1OC,89.9%
10,Cc1noc(C)c1-c1cc(O)cc(C(O)c2ccccc2)c1 (stereo not given),43.7%
11,O=C(Nc1ccc(F)cc1)Nc1ccc(CCO)cc1,113%
12,CCCCCCCCCCCCCCCCCCNC(=O)[C@H]1CSC(c2ccc(F)c(OC)c2)N1 (stereo not given in full),10.5%
13,Cc1ccc(Nc2nc(N)nc(Nc3ccc4ccccc4c3)n2)cc1,58.4%
14,C=C(CN1CCN(c2cccc(C(F)(F)F)n2)CC1)c1ccc(C(=O)Nc2ccccc2N)cc1,21.2%
15,CN(CC(=O)N(Cc1ccc(C2CCCCC2)cc1)c1ccc(C(=O)NO)cc1)S(=O)(=O)c1c(F)c(F)c(F)c(F)c1F,111%
16,C/C(Cc1ccc(Cl)cc1)=C(\c1ccc(OCCN2CCCCCC2)cc1)c1ccc(OC(=O)Cc2ccccc2)cc1,90.6%
17,COC(=O)C12C3C(=O)N(c4ccc(OC)cc4)C(=O)C3C(c3cn(-c4ccccc4)nc3C)N1[C@H](c1cn(-c3ccccc3)nc1C)[C@@H]1C(=O)N(c3ccc(OC)cc3)C(=O)[C@@H]12 (stereo not given in full),101%
18,NS(=O)(=O)N(c1cc(C(F)(F)F)cc(C(F)(F)F)c1)C1CCN(Cc2ccc(F)cc2)CC1,87.9%
19,CCN(C(=O)CN1CCN(c2cc3c(cc2F)c(=O)c(C(=O)O)cn3CC)CC1)c1nc(-c2ccccc2)cs1,-2.59% (active)
20,O=C(NC(Cc1ccccc1)C(=O)CCl)OCc1ccccc1 (stereo not given),87.8%

row,Compound,growth
1,O=C1C2CC=CCC2C(=O)N1CNc1ccc(Cl)cc1 (stereo not given),101%
2,COc1ccc(-c2c3c(nc4n[nH]c(-c5ccc(Cl)cc5)c24)-c2ccccc2C(=O)C3=O)cc1,42.5%
3,O=C(/C=C/c1cccc(Br)c1)c1ccccc1,82.1%
4,O=C(CO[N+](=O)[O-])Nc1ccc(C(=O)/C=C/c2ccc3c(c2)OCO3)cc1,111%
5,Nc1ccc(N2CCOCC2)cc1,104%
6,COc1cc2nc3cc([N+](=O)[O-])ccc3c(NCCCNCC(C)(C)O)c2cc1OC,-46% (active)
7,C(=N\Nc1ccccn1)/c1ccccn1,30.5%
8,CCN(CC)c1ccc(CNc2cc(C)nc3ccc(OC)cc23)cc1,84.7%
9,CS(=O)CCCCCN=C=S (stereo not given),8.97% (active)
10,COc1ccc(-c2cc(=O)[nH]c3c(OC)c4ccccc4c(OC)c23)cc1,2.24% (active)
11,CCOC(=O)c1cnc2cc(Cl)c(F)cc2c1Nc1cccc(NS(C)(=O)=O)c1,111%
12,COc1ccccc1/C=C(/C(=O)c1ccccc1)c1ccccc1,103%
13,CC[C@]12C=CCN3CC[C@@]4(c5ccc(OC)cc5N(C)[C@H]4[C@@](O)(C(=O)OC)[C@@H]1OC(=O)CCC(=O)N[C@@H](Cc1c[nH]c4ccccc14)C(=O)OC)[C@@H]32,100%
14,Cc1ccc2cnc(N)c(C#Cc3cncc(C(=O)Nc4ccc(CN5CCN(C)CC5)c(C(F)(F)F)c4)c3)c2c1,-17.5% (active)
15,CC(C)(C)n1cc(-c2ccnc(NCCCNS(=O)(=O)c3cccc4ccccc34)c2)c(-c2cccc(O)c2)n1,71.4%
16,O=c1c2c3c(sc2n2c(CCl)nnc2n1Cc1ccccc1)CCCC3,103%
17,COc1cnc2c(c1)C(=O)c1c-2n(CCCN2CCCC2)c(=O)c2cc([N+](=O)[O-])ccc12,-9.51% (active)
18,C=CCSc1nnc(-c2ccc(C(C)(C)C)cc2)n1-c1cccc(C(F)(F)F)c1,61.5%
19,CNc1cc2nc3cc(NC)c(C)cc3cc2cc1C,12.7%
20,CNC(=S)N/N=C/CSC/C=N/NC(=S)NC,80.5%

# Reference: PubChem BioAssay (NCI)
